# Results as given in PubChem BioAssay (NCI).
# Compounds without any hit were thinned out: in the full panel of roughly 83,000, 20% have a hit.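 Percent growth is the endpoint: 0 to 100 indicates growth inhibition (40 means 60% inhibition), 0 means no net growth, and negative values indicate cell death.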 A number with no mark means an inactive call. Activity calls are given as the source filed them. Rule for the calls: active = growth percent below 10; inactive = the rest.
# Test system: RPMI-8226 leukemia
# Test: NCI-60 one-dose screen, 48 h (100 = growth as untreated, 0 = no growth, -100 = all killed)
# Settings: 10 µM unless noted
row,Compound,growth
1,CN(C)CC1CCC(CN(C)C)C1=O (stereo not drawn),62.2%
2,N#CC1=C(N)Oc2c(ccc3ccccc23)C1c1ccccc1 (stereo not drawn),8.06% (active)
3,Cc1ccc(NC(=O)c2sc3nc(C)c(Br)c(C)c3c2N)cc1,83.3%

# Test system: OVCAR-8 ovarian
# Test: as above
# Settings: 10 µM unless noted
row,Compound,growth
1,Cn1c(=O)cc2c3c(c(NCCCO)ccc31)C(=O)c1ccccc1-2,33.2%
2,O=C(OC(CO)C(=O)NC12CC3CC(CC(C3)C1)C2)c1ccc(Cl)cc1 (stereo not drawn),100%
3,N#Cc1nc(-c2ccc(F)cc2)oc1S(=O)(=O)N1CCCCC1,58.3%
4,COC1/C=C/OC2(C)Oc3c(C)c(O)c4c(O)c(c(/C=N/Nc5ccc([N+](=O)[O-])cc5[N+](=O)[O-])c(O)c4c3C2=O)NC(=O)C(C)=C/C=C/C(C)C(O)C(C)C(O)C(C)C(OC(C)=O)C1C (stereo not drawn),27.3%
5,O=C1c2c(c3c4ccccc4[nH]c3c3ccc4ccccc4c23)C(=O)N1CCN1CCOCC1,31.5%
6,NC(=O)c1cc(I)ccc1NC(=O)/C=C/c1ccccc1,31%
7,COC(=O)c1c2c(c(C)[n+]([O-])c1C)C(=O)C(NCc1cccc(OC)c1)=CC2=O,-4.96% (active)
8,COc1ccc(CNc2c3ccccc3nc3ccccc23)cc1,27.7%
9,N=C(N)c1ccc(-c2ccc(-c3ccc(Cl)c(Cl)c3)s2)nc1,-19.9% (active)
10,Nc1c(C(=O)Nc2ccccc2F)sc2nc3c(cc12)CCCC3,40.7%
11,Cc1ccc2c(n1)C(=O)C(Br)=C(C1CCCC1)C2=O,96%
12,N#CC1=C(N)Oc2c(sc3c(Br)cccc23)C1c1ccc(Cl)cc1 (stereo not drawn),23%
13,COc1ccc(/C=C(\C#N)n2nnc3cc(F)c(F)cc32)cc1,70.1%
14,COc1cc(NS(=O)(=O)c2ccc(-c3cnc(C4CC4)o3)cc2)ccc1F,28.6%
15,CN1CCN(c2cc(Nc3cc(C4CC4)[nH]n3)nc(Nc3ccc(CC(=O)NCc4cccc(F)c4)cc3)n2)CC1,40.7%
16,O=C(Nc1cccc2ccccc12)NC1CC1,101%
17,CN(C)CC(C)(C)C(=O)/C=C/c1ccccc1,-47.1% [25 µM] (active)
18,COc1ccc(-c2nn(-c3cccc(Cl)c3)cc2-c2cc(-c3ccc(Br)cc3)nc(N)n2)cc1,98.9%

row,Compound,growth
1,COc1cc2c(c(OC)c1OC)CCC(c1cccc(NC(=O)c3ccc(Br)cc3)c1)O2 (stereo not drawn),85.3%
2,CCOC(=O)C#Cc1c(C(=O)OCC)nnn1Cc1ccc([N+](=O)[O-])cc1,63.3%
3,O=C(N/N=C/c1c(Cl)cccc1Cl)c1cccnc1Nc1cccc(C(F)(F)F)c1,49.4%
4,C#COc1cccc(Nc2c(C#N)cnc3ncc(NC(=O)CCl)cc23)c1,32.2% [6.25 µM]
5,CC(C)(Sc1cc(C(C)(C)C)c(O)c(C(C)(C)C)c1)Sc1cc(C(C)(C)C)c(OC(=O)CCCC(=O)O)c(C(C)(C)C)c1,56.7%
6,COc1c(B(O)O)cccc1-c1cc(C)c2c(ccc3[nH]ncc32)n1,64.1%
7,CCOC(=O)C1=C(N)Oc2c(sc3c(F)cccc23)C1c1ccc(O)cc1 (stereo not drawn),44.1%
8,OCCn1cc(-c2nc(-c3c[nH]c4ncccc34)cs2)c2cc(F)ccc21,80.2%
9,O=C(/C=C/c1cccs1)Nc1ncc(Cc2ccccc2F)s1,29.8%
10,COc1ccc(CN2c3ccccc3Sc3ccccc32)cc1F,23.7%
11,CCN1C(=O)N(CC)C2C1NN=c1s/c(=C\c3ccccc3F)c(=O)n12 (stereo not drawn),-1.12% (active)
12,CS(=O)(=O)Nc1cncc(-c2ccc3ncnc(Nc4cncc(Cl)c4)c3c2)c1,87.1%
13,C1CN(SSN2CCOCC2)CCO1,-25.2% [100 µM] (active)
14,CS(=O)(=O)c1ccc(-c2cnn3ccc(-c4cccc(S(=O)(=O)C5CC5)c4)nc23)cc1,43.7%
15,CN1C(=O)/C(=C\c2nc([P+](c3ccccc3)(c3ccccc3)c3ccccc3)c(N3CCOCC3)o2)SC1=S,96.4%
16,C=C(C)[C@@H]1CCC[C@]2(COS(=O)(=O)c3ccc(C)cc3)CC[C@]3(C)[C@@H](CC[C@@H]4[C@@]5(C)CCCNC(C)(C)[C@@H]5CC[C@]43C)[C@@H]12,-77.6% (active)
17,Clc1ccc2c(c1)C(c1c[nH]c3ccccc13)(c1c[nH]c3ccccc13)CCO2,58.6%
